Inconclusive results are not listed. Activity calls are given as the source filed them.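 The calls were made as follows, unless noted: active = percent response above 42, roughly 3 SD of non-fluorescent test compounds; inactive = the rest.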
Columns and labels:
[1] = rapamycin-like changes in RPL19A-GFP expression – cell-based, S. cerevisiae, multiplex flow cytometry, primary screen (AID 1862; in the data active = percent of DMSO control GFP below about 86%;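 also: lower values mimic rapamycin by blocking the RPL19A rise seen in DMSO cells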); details: S. cerevisiae RPL19A-GFP strain, flow cytometry fluorescence, 3 h; at 10 µM; stronger effect = lower value
[2] = TOR pathway GLN3 branch reporter MEP2-GFP changes – S. cerevisiae, multiplex flow cytometry, primary screen (AID 1867;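 active = GFP response, as percent of the DMSO control, above the screen-wide mean plus 3 SD, about 139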;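 also: median GFP channel fluorescence of barcode-gated MEP2-GFP cells measured by flow cytometry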); details: S. cerevisiae MEP2-GFP strain, 3 h, at 10 µM, stronger effect = higher value, 100% means same as DMSO wells
[3] = TOR pathway RTG branch CIT2 reporter changes – S. cerevisiae, GFP fusion, multiplex flow cytometry, primary screen (AID 1870;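 active = percent response above a set limit, the screen-wide mean plus 3 SD, cut at about 130% in these data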;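 also: barcoded CIT2-GFP strain pooled with four other GFP strains with rapamycin as positive control; median GFP fluorescence per well over plate mean of DMSO wells so 100% = DMSO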); details: S. cerevisiae CIT2-GFP expression, 3 h, at 10 µM, stronger effect = higher value
[4] = TOR pathway LAP4-GFP level changes – S. cerevisiae, multiplex flow cytometry, primary screen (AID 1873;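 active = GFP signal, as percent of the solvent control, above the screen mean plus 3 SD, about 149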); details: S. cerevisiae LAP4-GFP expression, 3 h, at 10 µM, stronger effect = higher value
[5] = yeast AGP1-GFP level changes, GLN3 branch – cell-based, multiplex flow cytometry, S. cerevisiae, primary screen (AID 1887;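 active = GFP signal above the screen-wide mean plus 3 SD, that is over about 124.5% of the solvent control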;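 also: AGP1-GFP fusion strain of S. cerevisiae within a five-strain barcoded multiplex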); details: 3 h, at 10 µM, stronger effect = higher value
[6] = reduced mouse 2C T cell binding to pMHC/ICAM-1 vesicles – MLPCN validation set, flow cytometry, LFA-1/ICAM-1 modulator project, pilot screen (AID 2523;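 active = response below a set limit, under 55% cells CD8-positive and vesicle-bound, and CD8 cells' 90th-percentile brightness under 279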;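 as to vesicle binding response: mean PE anti-B7-1 fluorescence of CD8+ cells relative to row control; 100% = QL9-loaded vesicles with DMSO vehicle in the same plate row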); details: 2C mouse CD8+ T cells, at 7 µM, stronger effect = lower value; double positive events: measured here: CD8+/vesicle+ event percentage
[7] = target: Integrin beta-1 (Homo sapiens) + Integrin alpha-4 (Homo sapiens) (UniProt P13612+P05556); experiment: alpha4beta1 integrin LIBS antibody binding reduction – U937 cells, HUTS-21 mAb, flow cytometry, validation set, VLA-4 allosteric modulator project, pilot screen (AID 2674;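 active = inhibition above 50%, about 3 SD of the validation set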;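 also: antibody binding induced by the VLA-4 ligand LDV present at three times its Kd; 0% = LDV ligand with antibody and no compound and 100% = antibody without LDV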); details: HUTS-21 LIBS mAb binding, at 6.7 µM, stronger effect = higher value, binding induced by LDV ligand
[8] = calorie-restriction mimetic ROS inhibitors, yeast – validation compound set, pilot screen (AID 2706;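 active = superoxide response below 65% of plate, a cut near 3 SD across the whole screen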;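 also: yeast exposed to compound for one week at 30 degrees C before staining; 100% = mean of all compound wells on the same plate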); details: S. cerevisiae aging, superoxide DHE fluorescence; at 10 µM; stronger effect = lower value
[9] = target: Beta-adrenergic receptor kinase 1 (Homo sapiens) (UniProt P25098); experiment: GRK2 binders displacing RNA aptamer, biochemical, validation, human GRK2, bead flow cytometry (AID 488806;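 active = aptamer binding inhibition above 30%, about 3 SD of noise from non-fluorescent compounds; inactive = inhibition at or below 30%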); details: bead-bound GRK2, FAM-aptamer displacement, at 10 µM, stronger effect = higher value
[10] = target: Beta-2 adrenergic receptor (Homo sapiens) (UniProt P07550); experiment: agonist-induced loss of surface beta2AR – cell-based, FAP fluorogen, flow cytometry, validation set, pilot screen (AID 504459); details: Am2.2-beta2AR cells, at 10 µM, stronger effect = higher value;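 also: agonist-driven loss of surface beta2AR via internalization measured by FAP dye flow cytometry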
[11] = target: AP-2 complex subunit beta (Homo sapiens) (UniProt P63010); experiment: beta-arrestin/AP2 interaction blockers – biochemical, validation set, GST-AP2 beads, flow cytometry, pilot screen (AID 504541;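 active = inhibition above 54%, about 3 SD of non-fluorescent compounds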;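 also: AP2 carries R879A mutation and is captured from E. coli lysate; bead-bound FITC arrestin peptide fluorescence measuring arrestin peptide binding to AP2; 0% = DMSO wells and 100% = excess unlabeled arrestin peptide control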); details: FITC arrestin peptide, at 10 µM, stronger effect = higher value, AP2 beta2 appendage fragment, R879A mutant
[12] = cytosolic pH regulators acting via V-ATPase – S. cerevisiae, pHLuorin, HTS validation (AID 504600; in the data active = response above about 15%;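 also: plate controls were DMSO for no effect and reference compound for full effect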); details: V-ATPase proton transport, at 10 µM, stronger effect = higher value
[13] = tested on: anti-desmoglein-3 scFv antibody binding to human DSG3; experiment: blockers of pathogenic pemphigus antibody–desmoglein-3 binding – biochemical, validation compound set, bead-based, flow cytometry, pilot screen (AID 588368;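 active = binding below the plate cutoff, the plate median minus 3 SD, with a reading above zero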;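 also: signal is the median channel fluorescence of bead-bound GFP antibody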); details: Protein G beads, DSG3-Fc, scFv-GFP binding, at 10 µM, stronger effect = lower value
[14] = Nile Red efflux blockade in pump-expressing yeast – validation compound set, multiplex, phenotypic, pilot screen (AID 588506;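 active = efflux inhibition above 0.42, the validation set average plus 4 SD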;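 also: Nile Red retained in cells so higher fluorescence means more efflux inhibition; 0 = negative control wells and 1 = enniatin B 25 µM full block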); details: S. cerevisiae pump-expressing triplex, Nile Red efflux flow cytometry; at 10 µM; stronger effect = higher value; the pumps come from Candida albicans
[15] = target: ATP-binding cassette sub-family B member 6 (Homo sapiens) (UniProt Q9NP58); experiment: blockers of ABCB6-driven porphyrin uptake – K562-ABCB6 cells, flow cytometry, validation set, pilot screen (AID 588550;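 active = inhibition above the screen-wide mean plus 3 SD, about 51%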;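 also: 0% = DMSO wells and 100% = benzethonium chloride 70 µM positive control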); details: K562-ABCB6 porphyrin accumulation, 1 h, at 10 µM, stronger effect = higher value
[16] = AML differentiation inducers, ER-HoxA9 marrow cells – cell-based, GFP/MAC1 double positive, flow cytometry, validation set, primary screen (AID 588685;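 active = differentiation response of at least 50%, scaled between solvent and reference control, from cells with both markers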;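 also: compound exposure lasts four days before antibody staining and flow analysis; 0% = DMSO wells and 100% = 5 µM fulvestrant positive control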); details: stronger effect = higher value, normalized: vehicle 0, fulvestrant 100

Chain of Beta-2 adrenergic receptor (Homo sapiens) (P07550 whole entry, looked up): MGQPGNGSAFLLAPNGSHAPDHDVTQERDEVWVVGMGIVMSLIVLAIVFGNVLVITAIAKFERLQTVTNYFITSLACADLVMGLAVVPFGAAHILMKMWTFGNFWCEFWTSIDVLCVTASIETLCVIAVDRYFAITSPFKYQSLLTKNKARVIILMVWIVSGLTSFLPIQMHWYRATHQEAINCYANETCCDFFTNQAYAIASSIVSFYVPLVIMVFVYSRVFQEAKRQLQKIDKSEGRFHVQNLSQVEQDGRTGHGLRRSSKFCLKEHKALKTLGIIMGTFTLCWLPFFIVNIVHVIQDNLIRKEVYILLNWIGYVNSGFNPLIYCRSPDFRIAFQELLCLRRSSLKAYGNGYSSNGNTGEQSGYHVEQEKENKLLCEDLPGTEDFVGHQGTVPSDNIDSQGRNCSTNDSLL
Chain of Beta-adrenergic receptor kinase 1 (Homo sapiens) (P25098 whole entry, looked up): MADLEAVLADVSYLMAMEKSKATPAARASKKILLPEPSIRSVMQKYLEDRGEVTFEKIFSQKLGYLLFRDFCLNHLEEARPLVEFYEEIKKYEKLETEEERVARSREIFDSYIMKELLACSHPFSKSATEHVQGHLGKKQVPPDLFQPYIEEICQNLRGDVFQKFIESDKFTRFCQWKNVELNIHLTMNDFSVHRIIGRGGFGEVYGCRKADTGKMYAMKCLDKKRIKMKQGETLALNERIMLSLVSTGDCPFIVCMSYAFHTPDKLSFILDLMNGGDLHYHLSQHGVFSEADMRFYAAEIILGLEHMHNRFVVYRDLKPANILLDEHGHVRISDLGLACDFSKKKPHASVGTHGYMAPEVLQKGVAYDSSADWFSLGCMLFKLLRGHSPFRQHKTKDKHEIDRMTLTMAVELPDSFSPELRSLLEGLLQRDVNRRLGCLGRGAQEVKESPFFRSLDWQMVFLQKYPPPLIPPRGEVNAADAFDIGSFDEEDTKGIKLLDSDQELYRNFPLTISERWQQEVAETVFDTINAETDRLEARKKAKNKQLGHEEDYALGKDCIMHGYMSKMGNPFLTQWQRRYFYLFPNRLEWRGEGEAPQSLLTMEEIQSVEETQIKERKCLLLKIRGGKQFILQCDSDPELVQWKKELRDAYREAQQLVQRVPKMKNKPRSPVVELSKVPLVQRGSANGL
Chain of ATP-binding cassette sub-family B member 6 (Homo sapiens) (Q9NP58 whole entry, looked up): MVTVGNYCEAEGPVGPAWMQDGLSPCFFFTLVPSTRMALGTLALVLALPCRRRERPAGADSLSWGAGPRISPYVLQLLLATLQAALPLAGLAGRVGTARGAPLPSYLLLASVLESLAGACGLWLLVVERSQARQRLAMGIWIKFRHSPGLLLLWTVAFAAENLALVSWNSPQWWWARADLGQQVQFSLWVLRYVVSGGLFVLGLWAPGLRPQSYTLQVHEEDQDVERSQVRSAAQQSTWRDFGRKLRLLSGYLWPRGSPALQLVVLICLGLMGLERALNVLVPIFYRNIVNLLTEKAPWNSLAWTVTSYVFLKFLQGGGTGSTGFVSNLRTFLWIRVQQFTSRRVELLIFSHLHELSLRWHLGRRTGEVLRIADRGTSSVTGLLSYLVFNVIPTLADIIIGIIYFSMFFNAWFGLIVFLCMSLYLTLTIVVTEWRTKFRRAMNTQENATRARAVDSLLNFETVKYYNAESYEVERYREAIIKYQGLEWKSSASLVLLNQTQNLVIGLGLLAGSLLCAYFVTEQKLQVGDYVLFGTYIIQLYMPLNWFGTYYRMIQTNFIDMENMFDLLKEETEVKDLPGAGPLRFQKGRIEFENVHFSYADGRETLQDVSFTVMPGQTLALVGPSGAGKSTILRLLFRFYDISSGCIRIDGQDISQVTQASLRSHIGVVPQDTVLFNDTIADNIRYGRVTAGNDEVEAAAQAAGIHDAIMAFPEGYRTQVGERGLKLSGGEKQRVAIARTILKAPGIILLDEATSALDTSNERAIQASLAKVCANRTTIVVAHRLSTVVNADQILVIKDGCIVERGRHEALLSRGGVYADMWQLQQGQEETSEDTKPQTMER
Chain of AP-2 complex subunit beta (Homo sapiens) (P63010 whole entry, looked up, the tested form may be a part, one chain of several): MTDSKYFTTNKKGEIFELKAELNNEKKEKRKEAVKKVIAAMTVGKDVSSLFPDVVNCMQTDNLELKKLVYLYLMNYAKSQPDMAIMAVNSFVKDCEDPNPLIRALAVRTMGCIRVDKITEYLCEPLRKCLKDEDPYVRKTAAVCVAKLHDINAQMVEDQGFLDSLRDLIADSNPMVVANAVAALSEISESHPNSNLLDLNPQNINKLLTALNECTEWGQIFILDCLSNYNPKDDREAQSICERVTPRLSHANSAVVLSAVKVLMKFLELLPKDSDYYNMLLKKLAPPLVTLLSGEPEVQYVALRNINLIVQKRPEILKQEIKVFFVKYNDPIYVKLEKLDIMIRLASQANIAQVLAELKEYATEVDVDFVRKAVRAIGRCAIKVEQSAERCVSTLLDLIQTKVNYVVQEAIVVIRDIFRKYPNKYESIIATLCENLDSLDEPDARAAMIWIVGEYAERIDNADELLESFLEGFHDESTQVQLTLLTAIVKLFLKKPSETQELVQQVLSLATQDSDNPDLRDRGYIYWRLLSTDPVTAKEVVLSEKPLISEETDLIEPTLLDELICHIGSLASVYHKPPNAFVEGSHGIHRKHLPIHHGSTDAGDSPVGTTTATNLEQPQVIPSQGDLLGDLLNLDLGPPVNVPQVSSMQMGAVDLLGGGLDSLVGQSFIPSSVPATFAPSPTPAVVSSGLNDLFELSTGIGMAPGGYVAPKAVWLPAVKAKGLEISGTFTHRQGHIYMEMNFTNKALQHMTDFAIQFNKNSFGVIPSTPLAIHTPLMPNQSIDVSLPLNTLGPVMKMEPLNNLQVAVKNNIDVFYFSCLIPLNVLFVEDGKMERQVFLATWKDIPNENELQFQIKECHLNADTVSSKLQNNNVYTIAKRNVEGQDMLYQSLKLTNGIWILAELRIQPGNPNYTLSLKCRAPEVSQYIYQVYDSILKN
Chain of Integrin beta-1 (Homo sapiens) + Integrin alpha-4 (Homo sapiens) (P05556 whole entry, looked up): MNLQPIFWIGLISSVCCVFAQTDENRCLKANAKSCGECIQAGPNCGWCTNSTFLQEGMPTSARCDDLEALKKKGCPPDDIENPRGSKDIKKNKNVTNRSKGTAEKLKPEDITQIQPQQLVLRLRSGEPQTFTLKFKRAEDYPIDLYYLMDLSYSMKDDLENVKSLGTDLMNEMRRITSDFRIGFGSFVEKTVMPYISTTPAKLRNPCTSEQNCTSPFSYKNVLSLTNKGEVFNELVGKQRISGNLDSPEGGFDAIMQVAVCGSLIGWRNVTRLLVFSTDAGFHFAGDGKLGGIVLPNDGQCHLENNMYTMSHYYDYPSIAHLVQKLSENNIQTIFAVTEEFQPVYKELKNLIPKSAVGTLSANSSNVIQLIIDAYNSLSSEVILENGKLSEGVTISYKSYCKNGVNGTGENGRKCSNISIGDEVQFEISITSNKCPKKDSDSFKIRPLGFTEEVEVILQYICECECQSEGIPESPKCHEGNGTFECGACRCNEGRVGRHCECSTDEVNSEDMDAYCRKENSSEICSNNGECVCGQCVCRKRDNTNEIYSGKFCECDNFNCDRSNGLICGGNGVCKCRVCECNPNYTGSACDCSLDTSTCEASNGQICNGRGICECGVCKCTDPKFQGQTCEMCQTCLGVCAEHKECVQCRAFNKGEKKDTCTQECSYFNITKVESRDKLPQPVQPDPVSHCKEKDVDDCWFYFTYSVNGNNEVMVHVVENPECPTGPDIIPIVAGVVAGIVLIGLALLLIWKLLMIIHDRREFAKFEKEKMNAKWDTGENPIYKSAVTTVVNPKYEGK
Chain of Integrin beta-1 (Homo sapiens) + Integrin alpha-4 (Homo sapiens) (P13612 whole entry, looked up): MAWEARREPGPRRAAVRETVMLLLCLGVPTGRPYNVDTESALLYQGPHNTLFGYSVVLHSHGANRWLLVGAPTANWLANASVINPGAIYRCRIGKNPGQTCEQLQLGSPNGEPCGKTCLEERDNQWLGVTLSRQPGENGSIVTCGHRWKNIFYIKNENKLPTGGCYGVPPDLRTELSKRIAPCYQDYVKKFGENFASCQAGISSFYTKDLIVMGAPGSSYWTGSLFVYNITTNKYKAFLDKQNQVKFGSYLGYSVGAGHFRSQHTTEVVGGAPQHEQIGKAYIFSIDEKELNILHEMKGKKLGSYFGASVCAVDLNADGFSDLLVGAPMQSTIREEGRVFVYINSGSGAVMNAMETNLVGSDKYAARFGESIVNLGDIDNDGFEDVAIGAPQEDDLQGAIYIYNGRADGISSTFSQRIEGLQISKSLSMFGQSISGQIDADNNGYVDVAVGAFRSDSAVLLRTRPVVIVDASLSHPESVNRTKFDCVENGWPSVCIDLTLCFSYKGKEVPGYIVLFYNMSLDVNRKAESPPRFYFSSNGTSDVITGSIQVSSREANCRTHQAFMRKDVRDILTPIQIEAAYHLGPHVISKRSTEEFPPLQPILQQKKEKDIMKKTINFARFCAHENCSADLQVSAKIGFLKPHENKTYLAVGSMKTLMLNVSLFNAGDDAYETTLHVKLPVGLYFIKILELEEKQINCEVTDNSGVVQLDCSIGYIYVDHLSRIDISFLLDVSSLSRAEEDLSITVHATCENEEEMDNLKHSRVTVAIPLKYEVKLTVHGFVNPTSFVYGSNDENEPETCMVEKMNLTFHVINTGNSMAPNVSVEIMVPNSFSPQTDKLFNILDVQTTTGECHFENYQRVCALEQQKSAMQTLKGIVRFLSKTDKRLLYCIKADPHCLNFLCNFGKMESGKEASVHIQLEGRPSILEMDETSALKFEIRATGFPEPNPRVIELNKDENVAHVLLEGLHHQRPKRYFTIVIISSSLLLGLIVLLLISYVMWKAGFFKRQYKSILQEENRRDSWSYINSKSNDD

O=C(NC1CC1)C1CCN(C2CCN(C(=O)Cc3ccc(F)cc3)CC2)CC1
active: vesicle binding response [6] 48%
38%: double positive events [6]
inactive: percent of DMSO control GFP [1] 94.6% | GFP response vs DMSO [2] 136% | percent response of DMSO control [3] 111% | GFP response vs DMSO [4] 84.7% | GFP response, % of DMSO [5] 90.5% | inhibition [7] -3.24% | superoxide response (% of plate) [8] 106% | aptamer binding inhibition [9] -7% | response [10] -2.98% | inhibition [11] 44.4% | response [12] -9.52% | binding (% of control) [13] 98.3% | efflux inhibition (fraction of control) [14] 0.27 | inhibition [15] 8% | differentiation response [16] 6.55%

Cc1ccccc1NC(=O)C1(C)Cc2ccccc2C(=O)O1 (stereo not given)
61.4%: double positive events [6]
inactive: percent of DMSO control GFP [1] 100% | GFP response vs DMSO [2] 103% | percent response of DMSO control [3] 92.9% | GFP response vs DMSO [4] 131% | GFP response, % of DMSO [5] 101% | vesicle binding response [6] 161% | inhibition [7] 10.5% | superoxide response (% of plate) [8] 96.3% | aptamer binding inhibition [9] 1% | response [10] -11% | inhibition [11] 29.5% | response [12] -1.4% | binding (% of control) [13] 101% | efflux inhibition (fraction of control) [14] -0.28 | inhibition [15] -4% | differentiation response [16] 18.4%

O=C1CC2(CCCC2)CC(=O)N1CCCCN1CCN(c2ncccn2)CC1
inactive: percent of DMSO control GFP [1] 102% | GFP response vs DMSO [2] 104% | percent response of DMSO control [3] 96.6% | GFP response vs DMSO [4] 91.4% | GFP response, % of DMSO [5] 106% | vesicle binding response [6] 1050% | inhibition [7] 7.85% | superoxide response (% of plate) [8] 101% | aptamer binding inhibition [9] 3% | response [10] -19.5% | inhibition [11] -0.56% | response [12] 2.1% | binding (% of control) [13] 101% | efflux inhibition (fraction of control) [14] 0.21 | inhibition [15] 9% | differentiation response [16] 12%
64.3%: double positive events [6]

OC(CCCN1CCC(O)(c2ccc(Cl)cc2)CC1)c1ccc(F)cc1 (stereo not given)
49.2%: double positive events [6]
inactive: percent of DMSO control GFP [1] 99.6% | GFP response vs DMSO [2] 103% | percent response of DMSO control [3] 108% | GFP response vs DMSO [4] 101% | GFP response, % of DMSO [5] 106% | vesicle binding response [6] 168% | inhibition [7] -14.5% | superoxide response (% of plate) [8] 96% | aptamer binding inhibition [9] -3% | response [10] 5.29% | inhibition [11] -4.86% | response [12] -0.08% | binding (% of control) [13] 104% | efflux inhibition (fraction of control) [14] -0.005 | inhibition [15] -1% | differentiation response [16] 10.1%

COc1ccc(C2CC(c3c(O)cc(C)oc3=O)=NCCS2)c(OC)c1 (stereo not given)
64.5%: double positive events [6]
inactive: percent of DMSO control GFP [1] 102% | GFP response vs DMSO [2] 108% | percent response of DMSO control [3] 111% | GFP response vs DMSO [4] 86.8% | GFP response, % of DMSO [5] 96.4% | vesicle binding response [6] 818% | inhibition [7] 36.9% | superoxide response (% of plate) [8] 92% | aptamer binding inhibition [9] 1% | response [10] 19.6% | inhibition [11] 1.7% | response [12] 0.66% | binding (% of control) [13] 108% | efflux inhibition (fraction of control) [14] 0.14 | inhibition [15] -46% | differentiation response [16] -4.64%

O=C1OC(c2ccccc2)=C/C1=C/c1cccs1
64.9%: double positive events [6]
inactive: percent of DMSO control GFP [1] 106% | GFP response vs DMSO [2] 99.3% | percent response of DMSO control [3] 105% | GFP response vs DMSO [4] 86.1% | GFP response, % of DMSO [5] 97.3% | vesicle binding response [6] 212% | inhibition [7] -2.53% | superoxide response (% of plate) [8] 97.6% | aptamer binding inhibition [9] 1% | response [10] -7.02% | inhibition [11] 6.48% | response [12] -2.38% | binding (% of control) [13] 93.3% | efflux inhibition (fraction of control) [14] -0.1 | inhibition [15] -5% | differentiation response [16] 3.18%

C=CCNC(=O)c1ccc(-c2cccc([N+](=O)[O-])c2)o1
52.6%: double positive events [6]
inactive: percent of DMSO control GFP [1] 98.8% | GFP response vs DMSO [2] 101% | percent response of DMSO control [3] 91.7% | GFP response vs DMSO [4] 107% | GFP response, % of DMSO [5] 95.1% | vesicle binding response [6] 773% | inhibition [7] 6.85% | superoxide response (% of plate) [8] 101% | aptamer binding inhibition [9] 3% | response [10] 9.11% | inhibition [11] -25% | response [12] -0.55% | binding (% of control) [13] 101% | efflux inhibition (fraction of control) [14] -0.34 | inhibition [15] 4% | differentiation response [16] 6.49%

O=C(O)CCCN1C(=O)NC2NC(=O)NC21 (stereo not given)
inactive: percent of DMSO control GFP [1] 103% | GFP response vs DMSO [2] 114% | percent response of DMSO control [3] 101% | GFP response vs DMSO [4] 86.1% | GFP response, % of DMSO [5] 97.5% | vesicle binding response [6] 914% | inhibition [7] -1.49% | superoxide response (% of plate) [8] 106% | aptamer binding inhibition [9] 3% | response [10] 0.46% | inhibition [11] 35.1% | response [12] -1.41% | binding (% of control) [13] 98.4% | efflux inhibition (fraction of control) [14] -0.04 | inhibition [15] 25% | differentiation response [16] 33.5%
64.9%: double positive events [6]

COc1ccccc1OCC(=O)O
inactive: percent of DMSO control GFP [1] 96.3% | GFP response vs DMSO [2] 107% | percent response of DMSO control [3] 98.6% | GFP response vs DMSO [4] 122% | GFP response, % of DMSO [5] 103% | vesicle binding response [6] 167% | inhibition [7] 3.67% | superoxide response (% of plate) [8] 106% | aptamer binding inhibition [9] -3% | response [10] -4.79% | inhibition [11] -3.11% | response [12] -0.38% | binding (% of control) [13] 99.3% | efflux inhibition (fraction of control) [14] -0.06 | inhibition [15] 6% | differentiation response [16] -26.4%
61.5%: double positive events [6]

O=C(/C=C/c1ccc(F)cc1)NC(=S)N1CCCCC1c1cccnc1 (stereo not given)
56.7%: double positive events [6]
inactive: percent of DMSO control GFP [1] 103% | GFP response vs DMSO [2] 106% | percent response of DMSO control [3] 112% | GFP response vs DMSO [4] 117% | GFP response, % of DMSO [5] 112% | vesicle binding response [6] 165% | inhibition [7] -3.67% | superoxide response (% of plate) [8] 92.2% | response [10] -15.6% | inhibition [11] 1.74% | response [12] 5.24% | binding (% of control) [13] 104% | efflux inhibition (fraction of control) [14] -0.13 | inhibition [15] -5% | differentiation response [16] -4.99%
active: aptamer binding inhibition [9] 82%
